Source: PubChem BioAssay (NCI)
About 83,000 compounds went through this panel and 20% of them were active in at least one assay; those are over-represented in the sample as a whole.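 Percent growth is the endpoint: 0 to 100 indicates growth inhibition (40 means 60% inhibition), 0 means no net growth, and negative values indicate cell death.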 Values without a mark were called inactive. Calls of active or inactive are those of the source. How the source made its calls: active means growth percent below 10; inactive means the rest.

System: RXF 393 renal
Test: NCI-60 one-dose screen, 48 h (100 = growth as untreated, 0 = no growth, -100 = all killed)
Settings: 10 µM unless noted

Compound | growth
CN1CCN(Cc2ccc(NC(=O)c3cncc(C#Cc4cnc5ccc(NCCCO)nn45)c3)cc2C(F)(F)F)CC1 | -89% (active)
COC(=O)c1[nH]nc2c1C1(C(=O)N(C)c3ccccc31)C(C#N)=C(N)O2 (configuration not stated) | 114%
O=C(Cn1cc(-c2ccccc2)nn1)Nc1nc(-c2ccc(Cl)cc2)cs1 | 135%
COc1cc(OC)c(S(N)(=O)=O)cc1C(C)=O | 121%
COc1ccccc1N1CCN(C2=CC(=O)C(C)=C(C)C2=O)CC1 | 97.7%
NC(N)=Nc1ccc(Oc2cccc(Nc3ccc(Br)c(C(F)(F)F)c3)c2)cn1 | -10.5% (active)
CCc1cccc2c3c(sc12)C(c1ccc(OC)cc1)C(C#N)=C(/N=C/c1ccc(Cl)cc1)O3 (configuration not stated) | -11.4% (active)
COc1ccc(/C=C(\C#N)C(=O)N2c3ccccc3Sc3ccc(SC)cc32)cc1F | 100%
Cc1ccc(NC(=O)CNc2cc(C(N)=O)cc(F)c2C)c(Cl)c1 | 36.2%
CNC(=O)c1cc(Oc2ccc3nc(NC(=O)c4cccc(OC(F)(F)F)c4)sc3c2)ccn1 | -1.69% (active)
O=C1CCCC2=C1C(c1c[nH]c3ccc(Br)cc13)Cc1cc(Br)ccc1N2 (configuration not stated) | 50.1%
COc1cc2oc(-c3cccc(C(=O)N[C@@H](CC(C)C)C(=O)OC(C)(C)C)c3)cc(=O)c2c(OC)c1OC | 86.2%
NC(N)=Nc1ccc(Nc2cccc(Nc3ccc(Cl)c(C(F)(F)F)c3)c2)cn1 | 77.6%
CC(=O)c1nnn(-c2c(C(=O)n3nc(C)cc3C)sc(=S)n2-c2ccccc2)c1C | 103%
COc1ccc(C(=O)CSc2nc3c(c(Nc4ccc(S(N)(=O)=O)cc4)n2)CCCC3)cc1 | 82.5%
N#Cc1c(Nc2ccccc2)nn2c(-c3ccc([N+](=O)[O-])cc3)ccnc12 | 90.3%
O=C(CCn1c[n+](CC(=O)c2ccc(-c3ccccc3)cc2)c2ccccc21)Nc1cccc2cccnc12 | 69.6%
COc1ccc(OC)c(-c2nc(SCC(=O)c3ccc(Br)cc3)nc(Nc3ccc(S(N)(=O)=O)cc3)c2C#N)c1 | 17.3%
FC(F)(F)c1cc(Nc2cccc(Oc3ccc(NC4=NCCN4)nc3)c2)ccc1Cl | 18.1%
CCO/C=N/C1=C(C#N)C(c2ccc(OC)cc2)c2sc3c(CC)cccc3c2O1 (configuration not stated) | -21% (active)
CN(C)CCN(C)c1ccc2ncc(C#Cc3cncc(C(=O)Nc4ccc(CN5CCN(C)CC5)c(C(F)(F)F)c4)c3)n2n1 | -90.1% (active)
NC(=O)c1c(NC(=O)c2ccccc2C(F)(F)F)sc2c1CCC(=O)C2 | 41.7%
COc1ccc(CCOc2cc3c(cc2OC)CCN(C(=O)NCc2cocn2)C3c2ccc(C)cc2C)cc1 (configuration not stated) | 1.12% (active)
CC(C)(C)c1ccc(C(=O)Nc2nc3ccc(O)cc3s2)cc1 | 46.3%
CC1(C)CC[C@]2(C(=O)N3CCOCC3)CC[C@]3(C)C(=CC[C@@H]4[C@@]5(C)C/C(=C/c6ccccn6)C(=O)C(C)(C)[C@@H]5CC[C@]43C)[C@@H]2C1 | 3.83% (active)
CCO/C=N/C1=C(C#N)C(c2ccc(F)cc2)c2sc3c(C)cccc3c2O1 (configuration not stated) | 0.223% (active)
COc1cc(-c2nc(SC(C)C)n(C(C)C)c(=O)c2C#N)ccc1OCc1ccccc1 | 91.1%
